# Structures can show the parent of a compound that is named as a salt. ± gives the standard deviation.
# Tested on: Danio rerio Tg(wt1b:EGFP) embryo, pronephros
# Experiment: glomerular separation, fold change vs DMSO control; higher = glomeruli further apart (abnormal)
# Details: 25 µM; exposure: 24-48 hpf
# Method in brief: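 From 24 to 48 hpf, at 28.5°C, dechorionated Tg(wt1b:EGFP) zebrafish embryos sat in HEPES-buffered E3 with 0.003% PTU carrying 25 μM compound and 0.5% DMSO. Their pronephroi were imaged dorsally in 96-well plates filled with agarose, using 470 nm light and 10 z-slices. A Fiji macro measured distances and angles between 16 reference points that were set manually on maximum projections, and any value more than 2 SD from its feature mean was excluded. Features are expressed as fold change relative to the mean of DMSO-treated embryos imaged on the same day.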
row,Compound,glomerular separation
1,CN1CCN(C2=Nc3ccccc3Oc3ccc(Cl)cc32)CC1 [Loxapine succinate],1.15 ± 0.43
2,Cn1c([N+](=O)[O-])cnc1COC(N)=O [Ronidazole],0.869 ± 0.18
3,CC(=O)Oc1ccccc1C(=O)Oc1ccccc1C(=O)O [Acetylsalicylsalicylic acid],1.33 ± 0.59
4,O=C(O)/C=C/c1ccc(Cn2ccnc2)cc1 [Ozagrel hydrochloride],1.04 ± 0.32
5,O=S(=O)(O)c1cc(O)ccc1O [Ethamsylate],1.12 ± 0.45
6,CCC(=O)O[C@@H](O[P@](=O)(CCCCc1ccccc1)CC(=O)N1C[C@H](C2CCCCC2)C[C@H]1C(=O)O)C(C)C [Fosinopril],1.05 ± 0.44
7,Nc1ccc(S(=O)(=O)c2ccc(N)cc2)cc1 [Dapsone],1.08 ± 0.44
8,CCCOc1ccc2[nH]c(NC(=O)OC)nc2c1 [Oxibendazol],5.39 ± 2.3
9,O=C(CCCCC(=O)Nc1c(I)cc(I)c(C(=O)O)c1I)Nc1c(I)cc(I)c(C(=O)O)c1I [Iodipamide],0.857 ± 0.54
10,CN1CC2c3ccccc3Oc3ccc(Cl)cc3C2C1 (stereo not given) [Asenapine maleate],0.806 ± 0.35
11,CN(C)CCC(c1ccc(Br)cc1)c1ccccn1 (stereo not given) [Brompheniramine maleate],0.985 ± 0.22
12,O=C1NCCN1c1ncc([N+](=O)[O-])s1 [Niridazole],1.24 ± 0.57
13,COc1ccc2cc(CCC(C)=O)ccc2c1 [Nabumetone],1.26 ± 0.44
14,Clc1ccc(C(Cn2ccnc2)OCc2csc3c(Cl)cccc23)c(Cl)c1 (stereo not given) [Sertaconazole nitrate],3.82 ± 1.8
15,C[C@@H](O)[C@H]1C(=O)N2C(C(=O)O)=C(SCCNC=N)C[C@H]12 [Imipenem],0.805 ± 0.16

# Source: the supplement of paper PMC7366291
